Results on 106 compounds are retold here after PubChem BioAssay AID686978 (National Center for Advancing Translational Sciences (NCATS), 2013).

About 64,000 (15%) of roughly 420,000 compounds were called active. Not shown: some 27% with an inconclusive outcome. Calls come from the whole dose curve; as a rule, active = well fitted inhibition curve with a large enough effect; inconclusive = small, poorly fitted or top-dose-only effect; inactive = flat fitted curve, though single readings scatter. The list is a sample of the results. Entries that show only a call come without a potency.
Potency is the fitted concentration of half-maximal effect.

A short description of the assay: qHTS for Inhibitors of human tyrosyl-DNA phosphodiesterase 1 (TDP1): qHTS in cells in absence of CPT. Note: nearly all actives have a fitted effect of over 55% in size. The settings on record: DT40 Tdp1-/- hTDP1 cells, no CPT, ATP luminescence, 48 h; activity change, negative = growth inhibition: at 46.2 µM (top of the series). A digest of the protocol: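 Camptothecin absent (DMSO only). Human TDP1-complemented DT40 knockout cells, 400 cells/well, 37 °C for minimum 48 hr; ATP measured via CellTiter-Glo, 30 min dark incubation, luminescence.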
As for `COc1ccc2c(C)cc3nnnn3c2c1`, the Potency entry was “inactive”.

With `CCOC(=O)c1c(C)oc2ccc(N(C(=O)c3ccncc3)S(=O)(=O)c3ccc(CC)cc3)cc12`, the Potency was 2.91 µM (active).

As to `CC1(C)OC(=O)C(=CSc2ccc(C(C)(C)C)cc2)C(=O)O1`, the Potency entry is “inactive”.

With `COc1ccc(C(=O)NC2CC(C)(C)NC(C)(C)C2)cc1OC`, the Potency entry is “inactive”.

`COc1ccc(CNC(=O)C2CC(c3ccc(C(F)(F)F)cc3)=NO2)cc1` (stereo unspecified): the Potency was 11.6 µM (active).

Take `C=CCc1ccccc1OCC(=O)N/N=C/c1ccccc1OCC`: the Potency entry was “inactive”.

Turning to `CCSC1=NCCN1S(=O)(=O)c1ccc(F)cc1`, the Potency result was “inactive”.

In the case of `NC(=O)Nc1ccc(/C=C/c2ccnc3ccccc23)cc1`, the Potency was 12.6 µM (active).

In the case of `CC(=O)Nc1ccc(NC(=O)CS(=O)(=O)c2cn(CC(=O)N3CCCCC3)c3ccccc23)cc1`, the Potency entry was “inactive”.

For the compound `O=C(O)C(O)[C@@](O)(Cc1ccc(O)cc1)C(=O)O` (stereo partly specified), the Potency result is “inactive”.

As for `CCc1cccc(NC(=O)CCCN2C(=O)C(c3ccccc3)Oc3cccnc32)c1` (stereo unspecified), the Potency entry is “inactive”.

For the compound `CCn1cc(C(=O)NCC(=O)NC(C)(C)CO)c(=O)c2cc3c(cc21)OCO3`, the Potency result was “inactive”.

As to `O=C(CCNC(=O)C1CCN(S(=O)(=O)c2ccccc2)CC1)NC1CC1`, the Potency entry is “inactive”.

For the compound `N#Cc1c(-c2ccccc2)c(-c2ccccc2)n[nH]c1=O`, the Potency entry is “inactive”.

For the compound `C/C(=N\NC(=O)OC(C)(C)C)c1ccc[nH]1`, the Potency result is “inactive”.

In the case of `O=C(O)CCCCC(=O)O`, the Potency entry is “inactive”.

With `Cc1c(NC(=O)CSCc2ccccc2)cccc1C(=O)O`, the Potency entry was “inactive”.

As to `CC(C)NC(=O)C(c1ccc(F)cc1)N(C(=O)CCC(=O)Nc1ccccn1)c1ccccc1F` (stereo unspecified), the Potency result is “inactive”.

On to `CCn1ccnc1CN1CCCC(C(=O)c2ccc3c4c(cccc24)CC3)C1` (stereo unspecified), for which the Potency was 4.61 µM (active).

Turning to `COc1ccc(S(=O)(=O)N2CCOC2CNC(=O)C(=O)NCc2ccncc2)cc1OC` (stereo unspecified), the Potency result was “inactive”.

As for `CCOc1ccc(Nc2oc(/C=C/c3ccc(F)cc3)nc2C#N)cc1`, the Potency result is “inactive”.

Consider `Cc1ccc(Cn2c(C)c3cnn(CC(=O)NCCN4CCOCC4)c(=O)c3c2C)cc1`, for which the Potency entry was “inactive”.

On to `COc1ccc(OCCCC(=O)Oc2ccc(OC)cc2)cc1`, for which the Potency result is “inactive”.

For `CCOc1ccc(C(=O)Nc2cc(Cl)ccc2-n2cncn2)cc1OC`, the Potency entry is “inactive”.

Turning to `O=S(=O)(c1cc(Cl)ccc1Cl)N1CCN(Cc2ccco2)CC1`, the Potency entry was “inactive”.

With `O=C(CCN1C(=O)[C@@H]2Cc3ccccc3CN2C1=O)NCCc1ccccc1`, the Potency result is “inactive”.

With `Cc1ccc(S(=O)(=O)Nc2nc3ccccc3nc2N2CCc3ccccc3C2)cc1`, the Potency entry is “inactive”.

In the case of `COc1ccc(NC(=O)Nc2cccc3cccnc23)cc1`, the Potency entry was “inactive”.

Consider `CC(=O)c1ccccc1NC(=O)CC1(CC(=O)O)CCCCC1`, for which the Potency entry is “inactive”.

Consider `COc1ccc(OCC(=O)NNC(=O)c2cccc(C)c2)cc1`, for which the Potency entry is “inactive”.

Regarding `COc1cccc(/C=C2/SC(=S)N(CC(=O)NC3C=CS(=O)(=O)C3)C2=O)c1` (stereo unspecified), the Potency result is “inactive”.

Take `CC(C)=N/N=C1/NC(=O)C(Cc2ccccc2)S1` (stereo unspecified): the Potency entry is “inactive”.

For the compound `CCOc1ccc(C2C(C(=O)NC)=C(C)Nc3nc4ccccc4n32)cc1OC` (stereo unspecified), the Potency result is “inactive”.

With `O=C1/C(=C\Nc2ccccc2)CCN1c1ncccn1`, the Potency entry is “inactive”.

Consider `CCOC(=O)C1CN(S(=O)(=O)c2ccc(OC)cc2)c2cc(Cl)ccc2O1` (stereo unspecified), for which the Potency was 20.6 µM (active).

As to `CN(c1ccccc1)S(=O)(=O)c1ccc(C(=O)NCc2cccnc2)cc1`, the Potency entry was “inactive”.

For the compound `COc1ccc(NC(=O)c2sc3nc(C)nc(N4CCN(c5ccccn5)CC4)c3c2C)c(OC)c1`, the Potency was 11.6 µM (active).

Regarding `COc1ccc(S(=O)(=O)N2CCCCCC2)cc1NC(=O)Cc1ccc(OC)c(OC)c1`, the Potency entry is “inactive”.

Turning to `CCOc1ccc2[nH]c(=O)c(CN(Cc3nnnn3CCc3ccccc3)CC3CCCO3)cc2c1` (stereo unspecified), the Potency was 14.6 µM (active).

Turning to `NC(=O)c1ccccc1N(Cc1ccccc1)S(=O)(=O)c1ccccc1`, the Potency result was “inactive”.

Consider `NC(=O)CN1CCCC1c1ccc2c(c1)OCCO2` (stereo unspecified), for which the Potency entry is “inactive”.

As for `CSc1ccc(Cl)c(C(=O)OCC(=O)N2CCNC2=O)c1`, the Potency entry is “inactive”.

Turning to `O=C1C[C@@H]2c3c(cccc3CN1Cc1ccccc1)C[C@@H](O)[C@H]2O`, the Potency result was “inactive”.

Take `O=C(O)C1C2C=CC(C2)C1C(=O)NCc1ccccc1` (stereo unspecified): the Potency result was “inactive”.

Turning to `CS(=O)(=O)N1CCN(C(=O)c2cc3ccccc3oc2=O)CC1`, the Potency result is “inactive”.

`CN1CCN(Cc2nc3c(c(=O)n(C)c(=O)n3C)n2Cc2cccc3ccccc23)CC1`: the Potency entry is “inactive”.

For `CC(C)C[C@@H](CO)N1CCN(Cc2ccc(O)cc2)CCC1=O`, the Potency entry is “inactive”.

With `Cc1nc2ccc(S(=O)(=O)NCC(=O)NCCN3CCCCC3C)cc2s1` (stereo unspecified), the Potency result was “inactive”.

`Cc1ccc(-c2nc(-c3cccnc3)sc2CC(=O)Nc2ccc(C)c(Cl)c2)cc1`: the Potency was 23.1 µM (active).

In the case of `Cc1nc(C(F)(F)F)ccc1C(=O)N1CCC1(C)C(=O)NS(=O)(=O)c1ccccc1Cl` (stereo unspecified), the Potency result is “inactive”.

In the case of `C#CCN1CC(C)/C(=N/O)CC1C` (stereo unspecified), the Potency result was “inactive”.

Take `O=S(=O)(/N=C(/Nc1ccccn1)c1ccccc1)c1ccc(Cl)cc1`: the Potency result was “inactive”.

For `COC(=O)c1cc(NC(=O)c2ccco2)ccc1N1CCOCC1`, the Potency result is “inactive”.

For the compound `Cc1ccc(S(=O)(=O)c2c(N)n(C)c3nc4ccccc4nc23)cc1`, the Potency is 13 µM (active).

On to `COc1ccccc1NC(=O)COC(=O)COc1ccccc1F`, for which the Potency result is “inactive”.

For `O=C(NCc1ccco1)c1nc2ncccn2n1`, the Potency entry was “inactive”.

Turning to `Cc1ccc(-n2cc3ccc([N+](=O)[O-])cc3n2)cc1`, the Potency was 16.4 µM (active).

For `COc1cccc(NC(=O)CSc2nnc(C3CCCCC3)n2N)c1`, the Potency result was “inactive”.

`CCCCNc1nc2c(c(=O)n(C)c(=O)n2C)n1Cc1cccc(OC)c1`: the Potency is 1.84 µM (active).

Regarding `COc1ccc([N+](=O)[O-])cc1-c1nc2ccccc2nc1-c1ccccc1`, the Potency result was “inactive”.

For the compound `CC(=O)OCC(=O)[C@@]1(O)CCC2C3CCC4=CC(=O)CC[C@@]4(C)[C@]3(F)C(O)C[C@]21C` (stereo partly specified), the Potency entry is “inactive”.

On to `c1cnc(N2CCN(c3ccc4ccccc4n3)CC2)nc1`, for which the Potency is 18.4 µM (active).

On to `Cc1cc(C)cc(N(C(C)C(=O)Nc2c(C)n(C)n(-c3ccccc3)c2=O)S(C)(=O)=O)c1` (stereo unspecified), for which the Potency result is “inactive”.

For `Cc1ccc(N2NC(=O)/C(=C/C=C/c3ccco3)C2=O)cc1C`, the Potency result was “inactive”.

Consider `Cc1ccn(-c2cccc(-n3ccc(C)n3)n2)n1`, for which the Potency entry was “inactive”.

In the case of `Cc1ccc(C(=O)Nc2ccn(C)n2)cc1`, the Potency entry is “inactive”.

Consider `O=C(NC(=O)c1ccc(Cl)c(Cl)c1)OC1CCS(=O)(=O)C1` (stereo unspecified), for which the Potency result was “inactive”.

As to `COc1ccc(CCc2nc(-c3cccs3)no2)cc1`, the Potency entry was “inactive”.

Take `O=S(=O)(c1ccc(F)cc1)N1CCN=C1SCc1cccc(F)c1`: the Potency result is “inactive”.

For `CC(=O)N1CCN(CC(=O)Nc2ccc(C)c(F)c2)CC1`, the Potency result was “inactive”.

On to `Cc1cnc(NC(=O)Cn2cnc3c2c(=O)n(C)c(=O)n3C)s1`, for which the Potency result was “inactive”.

Consider `Cc1ccc(S(=O)(=O)N2C3C=CC(C3)C2C(=O)O)cc1` (stereo unspecified), for which the Potency result was “inactive”.

In the case of `Nc1nnc(SCn2nnc3ccccc3c2=O)s1`, the Potency entry was “inactive”.

For the compound `CN(C(=N)N)c1ccc(/C=C2\C=Cc3ccccc32)cc1`, the Potency is 2.82 µM (active).

On to `COc1ccc(-c2nc(Cn3c(=O)cc(C)c4c(C)nn(-c5ccccc5)c43)c(C)o2)c(OC)c1`, for which the Potency was 20.6 µM (active).

On to `O=C(O)c1ccccc1-c1ccccc1C(=O)NCc1cccnc1`, for which the Potency result is “inactive”.

Regarding `CCOC(=O)c1c(NC(=O)c2ccc(S(=O)(=O)N3CCCC(C)C3)cc2)sc2c1CCN(C(C)C)C2` (stereo unspecified), the Potency is 10.3 µM (active).

`COc1cc(OC)cc(C(=O)Nc2ccc(S(=O)(=O)Nc3cc(C)on3)cc2)c1`: the Potency result is “inactive”.

For the compound `CC(=O)Nc1ccc(NC(=O)CC2CCCC2)cc1`, the Potency entry was “inactive”.

`CCOc1ccc(C(CC(=O)O)NC(=O)Cc2ccccc2)cc1OC` (stereo unspecified): the Potency result is “inactive”.

Turning to `Cn1nnnc1SCC(=O)NNC(=O)c1ccc(Br)cc1`, the Potency entry was “inactive”.

Consider `O=C(Nc1cccc2cccnc12)c1cccc(Cl)c1`, for which the Potency entry is “inactive”.

Take `Cn1c(=O)c(=O)n(C)c2cc(S(=O)(=O)CCC(=O)N3CCCCC3)ccc21`: the Potency result is “inactive”.

Turning to `O=C(CC(c1cccs1)N1Cc2ccccc2C1=O)Nc1ccc(F)cc1F` (stereo unspecified), the Potency was 16.4 µM (active).

In the case of `COc1ccc(Cl)cc1S(=O)(=O)N1CCC(O)(c2ccc(Cl)cc2)CC1`, the Potency result is “inactive”.

`CN1C(C(=O)NCC2CC2)CC2Cn3c(nc4ccccc43)C21` (stereo unspecified): the Potency entry was “inactive”.

As to `FC(F)(F)c1cccc(Nc2ncnc3ccccc23)c1`, the Potency is 18.4 µM (active).

Consider `O=C(Nc1cccc(Cl)c1)OCc1ccccn1`, for which the Potency entry is “inactive”.

For `CNC(=O)C(NC(=O)c1ccccc1)=C(C)C`, the Potency result was “inactive”.

For `OCCCNc1nccc(-c2cc(Nc3cccc(Cl)c3)ncn2)n1`, the Potency was 0.731 µM (active).

On to `COc1ccc(CC(N)C(=O)NC2C(O)[C@H](n3cnc4c(N(C)C)ncnc43)O[C@@H]2CO)cc1` (stereo partly specified), for which the Potency is 22.1 µM (active).

`CCOC(=O)N1CCN(c2c(NCCN3CCN(c4ccccc4F)CC3)c(=O)c2=O)CC1`: the Potency entry was “inactive”.

As for `COc1ccc(Cc2nnc(NS(=O)(=O)Cc3ccccc3)s2)cc1`, the Potency result was “inactive”.

As to `CCc1ccc(CN(Cc2ccco2)C(=O)c2ccccc2Cl)cc1`, the Potency was 20.6 µM (active).

As to `CC(CCN1CCN=C1N(C)C)c1ccccc1` (stereo unspecified), the Potency entry was “inactive”.

In the case of `CC(=O)Nc1cccc(Nc2nc(-c3cccs3)nc3ccccc23)c1`, the Potency is 8.2 µM (active).

Turning to `CCOc1ccccc1Nc1ccc2nonc2c1[N+](=O)[O-]`, the Potency entry was “inactive”.

As to `CCC1(C)COC(c2ccc(OC)c(OC)c2)OC1` (stereo unspecified), the Potency entry is “inactive”.

With `Cn1nnnc1SCC(=O)N1CCN(Cc2ccccc2)CC1`, the Potency entry was “inactive”.

`CC(=O)NC(CC(=O)Nc1cccc(S(=O)(=O)N2CCCC2)c1)c1ccccc1` (stereo unspecified): the Potency entry is “inactive”.

For the compound `CN1CCN(C(=O)CCc2ncc(C(F)(F)F)cc2Cl)CC1`, the Potency result was “inactive”.

For `COc1ccc(CC2(CO)CCN(Cc3cnn(C)c3)CC2)cc1`, the Potency result was “inactive”.

In the case of `CCOc1ccccc1NC(=O)Cc1cccs1`, the Potency result is “inactive”.

Regarding `CC1CCCCC1NC(=O)CCS(=O)(=O)c1cccc2nonc12` (stereo unspecified), the Potency entry was “inactive”.

Turning to `O=C(COC(=O)c1ccc2c(c1)OCCO2)NCc1ccccc1Cl`, the Potency entry is “inactive”.

Turning to `CC1CC(C)CN(C(=O)CSc2nnc(CSc3ncccn3)n2C)C1` (stereo unspecified), the Potency entry was “inactive”.
